# Measurements reported in PubChem BioAssay.
# Where “and” joins values, the source holds several entries; their conditions need not be identical. Equal entries are not always repeated. Records with an inconclusive call do not appear. Calls of active or inactive are those of the source. Unless noted, no stated cut-off is given here; in the data, active means inhibition above about 80%; inactive means the rest.
# Tests used:
# [1] = CRL2098 osteosarcoma cell growth inhibition, synergistic combos for chromothripsis tumors, BGB or cisplatin IC20 combos (AID 1671454); details: CRL2098 osteosarcoma cells, drug combinations, stronger effect = higher value;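 further: cells exposed for 96 h before readout; 0% = vehicle DMSO and 100% = killing by high DMSO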
# [2] = HD-MB03 medulloblastoma cell growth inhibition, synergistic combos for chromothripsis tumors, BGB or cisplatin IC20 combos (AID 1671455; in the data active means inhibition above about 83%;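 further: 0% = vehicle DMSO and 100% = high DMSO as cytotoxic control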); details: HD-MB03 medulloblastoma cells, stronger effect = higher value
# [3] = UWB1.289 ovarian carcinoma cell growth inhibition, synergistic combos for chromothripsis tumors, BGB or cisplatin combos (AID 1671456); details: UWB1.289 ovarian carcinoma cells, stronger effect = higher value;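 further: cells exposed to compound for four days; 0% = vehicle DMSO and 100% = killing by high DMSO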
# [4] = LFS_MB_2R medulloblastoma cell growth inhibition, synergistic combos for chromothripsis tumors, cisplatin combos (AID 1671457); details: LFS_MB_2R medulloblastoma cells, stronger effect = higher value;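 further: cells exposed to compound for four days before readout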
# [5] = UWB1.289_BRCA1 ovarian cancer growth, cell-based, BGB or cisplatin combinations (AID 1671459); details: UWB1.289 BRCA1 ovarian carcinoma, drug combinations, stronger effect = higher value
# [6] = human astrocyte viability loss, single and combined drugs, cytotoxicity control for chromothriptic childhood tumor combination screen, cell-based, BGB or cisplatin IC20 combos (AID 1671460); details: Human astrocytes, drug combinations, stronger effect = higher value;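 further: cells exposed to compounds for 96 hours before viability readout; 0% = vehicle and 100% = killing control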
# [7] = viability rescue of complex I mutant cybrids, primary screen, cell-based, galactose medium, ATP luminescence (AID 1645843;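 active means z-score of at least 1.8 in each of two replicates, scored against plate mean and spread of sample wells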;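 further: positive z means more ATP and so rescue of galactose-driven cybrid death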); details: complex I mutant cybrid cells, 72 h, stronger effect = higher value
# [8] = growth inhibition of DIPG glioma cells, dose response, cell-based, SU-DIPG-XIII, MIPE5.0, CellTiter-Glo, qHTS (AID 1347064; cut-off not given, nearly all actives have AC50 up to about 23 µM;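 on AC50: cells exposed to compound for 48 hours before the viability read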); details: SU-DIPG-XIII viability, CellTiter-Glo ATP luminescence
# [9] = circadian clock period modulators, cell-based, LOPAC library, luminescence reporter (AID 2774; call rule not given here;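 further: values are relative to mean of DMSO wells on each plate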); details: circadian reporter cells, at 7 µM, actives lie on both sides
# [10] = hESC survival regulators, cell-based (AID 493140; call rule not given here;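 further: cells exposed to compounds for four days before counting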); details: human embryonic stem cell survival screen; stronger effect = higher value
# [11] = liver-stage malaria parasite growth inhibition, primary screen, cell-based, HepG2, luciferase luminescence, HepG2 viability (AID 624349; in the data active means parasite load remaining mostly below about 12%, no sharp cut-off; inactive means mostly above about 10%;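 further: 100% = mean of DMSO negative control wells on the same plate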); details: P. berghei liver stage in HepG2, luciferase luminescence, concentration not given here; parasite load remaining: stronger effect = lower value; viability: measured here: HepG2 viability without parasites
# [12] = biological target: NAD(+) hydrolase SARM1 (Homo sapiens) (UniProt Q6SZW1); assay: SARM1 TIR NADase inhibitors, cell lysate, NAD-Glo luminescence (AID 1508614;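 active means compound whose remaining NAD level is above about 45 nM, limit read from the data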); details: SAM-TIR HEK293T lysate NADase, at 1 µM, stronger effect = higher value
# Sequence of NAD(+) hydrolase SARM1 (Homo sapiens) (Q6SZW1 whole entry, looked up): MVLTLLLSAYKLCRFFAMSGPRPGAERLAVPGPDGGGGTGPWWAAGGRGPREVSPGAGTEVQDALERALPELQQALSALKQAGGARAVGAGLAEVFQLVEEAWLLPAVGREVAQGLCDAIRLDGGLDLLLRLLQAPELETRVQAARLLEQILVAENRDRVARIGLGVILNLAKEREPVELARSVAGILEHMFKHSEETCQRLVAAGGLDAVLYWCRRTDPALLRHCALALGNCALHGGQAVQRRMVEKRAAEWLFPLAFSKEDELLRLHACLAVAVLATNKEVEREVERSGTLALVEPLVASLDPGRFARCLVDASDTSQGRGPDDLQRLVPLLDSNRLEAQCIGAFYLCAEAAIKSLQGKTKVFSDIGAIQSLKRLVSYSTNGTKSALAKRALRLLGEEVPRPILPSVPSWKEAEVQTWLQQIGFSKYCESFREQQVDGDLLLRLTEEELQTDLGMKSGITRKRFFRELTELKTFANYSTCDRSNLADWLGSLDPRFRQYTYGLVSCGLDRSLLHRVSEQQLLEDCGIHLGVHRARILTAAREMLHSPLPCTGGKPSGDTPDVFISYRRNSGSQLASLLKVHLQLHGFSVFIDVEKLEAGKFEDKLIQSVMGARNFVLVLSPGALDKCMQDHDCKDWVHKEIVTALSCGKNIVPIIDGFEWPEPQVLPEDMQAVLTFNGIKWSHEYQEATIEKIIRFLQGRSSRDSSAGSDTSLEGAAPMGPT
# [13] = phospholipid biosynthesis inhibitors in animal cells, primary screen, cell-based, LOPAC library, screen 4 (AID 1347384; call rule not given here); details: phospholipid biosynthesis inhibition screen, at 10 µM
# [14] = system: Hepatitis C virus NS3 helicase; assay: HCV NS3 helicase inhibitors, primary screen, biochemical, fluorescence polarization, LOPAC1280 library (AID 687035; in the data active means inhibition above about 37%); details: Purified HCV NS3 helicase, Cy5-dT15 ssDNA binding fluorescence polarization; stronger effect = higher value; concentration not given here
# [15] = Cy5 fluorescence quenching or enhancement artefacts, artefact control for HCV NS3 helicase inhibitor project, biochemical, LOPAC1280 (AID 687037; call rule not given here); details: Cy5-DNA-NS3h complex fluorescence interference counterscreen
# [16] = measured here: combination with BGB at IC20, at 0.5 µM
# [17] = measured here: combination with cisplatin at IC20, at 0.5 µM
# [18] = measured here: combo with BGB at IC20, at 0.5 µM
# [19] = measured here: combo with cisplatin at IC20, at 0.5 µM
# [20] = measured here: inhibition with BGB combination, at 0.05 µM
# [21] = measured here: inhibition with cisplatin combination, at 0.05 µM
# [22] = measured here: combination with cisplatin, at 0.5 µM
# [23] = measured here: combination with cisplatin, at 5 µM
# [24] = BGB combination, concentration series, at 5 µM
# [25] = cisplatin combination, concentration series, at 5 µM
# [26] = measured here: combo with BGB IC20, at 0.5 µM
# [27] = measured here: combo with cisplatin IC20, at 0.5 µM
smiles,measurement,setting,value
CNCc1ccc(-c2[nH]c3cc(F)cc4c3c2CCNC4=O)cc1,inhibition,[1]; at 0.5 µM,-36.2% (inactive) and -5.02% (inactive)
same,inhibition,[1]; [16],-29.2% and -1.4%
same,inhibition,[1]; [17],-44.8% and 9.17%
same,inhibition,[2]; at 0.5 µM,-4.75% (inactive) and 7.82% (inactive)
same,inhibition,[2]; [18],-19.4% and -2.99%
same,inhibition,[2]; [19],-1.52% and 19.2%
same,inhibition,[3]; at 0.5 µM,3.38% (inactive) and 18.2% (inactive)
same,inhibition,[3]; [20],-7.35% and 1.55%
same,inhibition,[3]; [21],-18.2% and 33.2%
same,inhibition,[4]; at 0.5 µM,-21.7% (inactive) and 11% (inactive)
same,inhibition,[4]; [22],-36.4% and 1.09%
same,inhibition,[4]; [23],-18.9% and -8.07%
same,inhibition,[5]; [24],7.87% and 16.2%
same,inhibition,[5]; at 0.5 µM,2.14% (inactive) and 11.2% (inactive)
same,inhibition,[5]; [25],1.67% and 2.25%
same,inhibition,[6]; at 0.5 µM,5.22% (inactive) and 8.56% (inactive)
same,inhibition,[6]; [26],-3.65% and 3.02%
same,inhibition,[6]; [27],2.06% and 7.11%
O=C1C(CCC(O)c2ccc(F)cc2)C(c2ccc(O)cc2)N1c1ccc(F)cc1 (centres undefined),z-score,[7],-0.345 (inactive)
CS(=O)(=O)N(Cc1ccco1)CC(O)Cn1c2ccccc2c2ccccc21 (centres undefined),outcome,[8],inactive
O=c1cc(-c2ccc(O)c(O)c2)oc2cc(O)cc(O)c12,period change,[9],0.085 h (inactive)
same,survival,[10],0.75 (inactive)
same,parasite load remaining,[11],83% (inactive)
same,viability,[11],96.4%
CC(C)OC(=O)C1=CN(C(=O)c2ccc(F)c(F)c2)CC(C)(C)c2c1[nH]c1ccccc21,outcome,[8],inactive
CN(C)c1cc(NC(=O)CNC(C)(C)C)c(O)c2c1C[C@H]1C[C@H]3[C@H](N(C)C)C(=O)C(C(N)=O)=C(O)[C@@]3(O)C(=O)C1=C2O,remaining NAD,[12],10 nM (inactive)
O=C(NOC[C@H](O)CO)c1ccc(F)c(F)c1Nc1ccc(I)cc1F,outcome,[13],inactive
COc1ccc2cc(-c3nc(-c4ccc(S(C)=O)cc4)[nH]c3-c3ccncc3)ccc2c1 (centres undefined),outcome,[8],inactive
O=c1c2ccccc2nc2n1CCc1c-2[nH]c2ccccc12,period change,[9],0.11 h (inactive)
same,inhibition,[14],2% (inactive)
same,fluorescence ratio (interference),[15],1 (inactive)
same,outcome,[13],inactive
same,z-score,[7],1.2 (inactive)
CC(C)CN(C[C@@H](O)[C@H](Cc1ccccc1)NC(=O)O[C@H]1CCOC1)S(=O)(=O)c1ccc(N)cc1,parasite load remaining,[11],15.6% (inactive)
same,viability,[11],75.5%
same,z-score,[7],0.4 (inactive)
CN(C[C@@H]1COCCO1)S(=O)(=O)Nc1ccc2ccc3ncc(-c4cnn(C)c4)cc3c(=O)c2c1,AC50,[8],2630 nM (active)
CCOC(=O)N1c2ccc(C(F)(F)F)cc2[C@@H](N(Cc2cc(C(F)(F)F)cc(C(F)(F)F)c2)C(=O)OC)C[C@H]1CC,outcome,[8],inactive
CC(C)(C)OC(=O)Nc1ccc(-c2cc(C(=O)NCCCCCCC(=O)NO)no2)cc1,AC50,[8],1860 nM (active)
same,inhibition,[1]; at 0.5 µM,-72.5% (inactive) and -77.6% (inactive)
same,inhibition,[1]; [16],-95.4% and -52.6%
same,inhibition,[1]; [17],-69.5% and -63.5%
same,inhibition,[2]; at 0.5 µM,9.94% (inactive) and 21.1% (inactive)
same,inhibition,[2]; [18],2.31% and 13%
same,inhibition,[2]; [19],19.2% and 51.1%
same,inhibition,[3]; at 0.5 µM,-1.75% (inactive) and 9.21% (inactive)
same,inhibition,[3]; [20],-25.1% and -31.2%
same,inhibition,[3]; [21],-18.4% and -19.7%
same,inhibition,[4]; at 0.5 µM,-15% (inactive) and -8.72% (inactive)
same,inhibition,[4]; [22],-1.56% and 8.91%
same,inhibition,[4]; [23],69.3% and 57.6%
same,inhibition,[5]; [24],81.5% and 72.3%
same,inhibition,[5]; at 0.5 µM,-3.45% (inactive) and 2.97% (inactive)
same,inhibition,[5]; [25],90.6% and 89.6%
same,inhibition,[6]; at 0.5 µM,10.3% (inactive) and 12.5% (inactive)
same,inhibition,[6]; [26],8.87% and 11.7%
same,inhibition,[6]; [27],7.42% and 16.9%
CCCNC(=O)Nc1ccc(Oc2ncnc3cc(OC)c(OC)cc23)cc1Cl,AC50,[8],20900 nM (active)
NC(CO)(CO)CCc1ccc(Sc2cccc(OCc3ccccc3)c2)cc1Cl,AC50,[8],8330 nM (active)
CN(C)Cc1ccc(-c2nc3cccc4c3n2CCNC4=O)cc1,inhibition,[1]; at 0.5 µM,-12.7% (inactive) and -34.7% (inactive)
same,inhibition,[1]; [16],3.27% and -18.3%
same,inhibition,[1]; [17],-10.7% and -61.5%
same,inhibition,[2]; at 0.5 µM,-4.1% (inactive) and -8.91% (inactive)
same,inhibition,[2]; [18],-6.79% and -18.1%
same,inhibition,[2]; [19],-1.2% and -11.2%
same,inhibition,[3]; at 0.5 µM,2.77% (inactive) and -2.19% (inactive)
same,inhibition,[3]; [20],-14.3% and 1.91%
same,inhibition,[3]; [21],-5.64% and -29.4%
same,inhibition,[4]; at 0.5 µM,-22.3% (inactive) and -21% (inactive)
same,inhibition,[4]; [22],-26.3% and -32%
same,inhibition,[4]; [23],-30.5% and -31.6%
same,inhibition,[5]; [24],7.25% and 16.2%
same,inhibition,[5]; at 0.5 µM,0.7% (inactive) and -0.32% (inactive)
same,inhibition,[5]; [25],5.02% and -8.46%
same,inhibition,[6]; at 0.5 µM,3.46% (inactive) and 6.94% (inactive)
same,inhibition,[6]; [26],2.28% and -1.45%
same,inhibition,[6]; [27],8.6% and 1.46%
Cc1cccc(-c2nn(C(=S)Nc3ccccc3)cc2-c2ccnc3ccccc23)n1,outcome,[8],inactive
CC1(O)CC(c2nc(-c3ccc4ccc(-c5ccccc5)nc4c3)c3c(N)nccn23)C1 (centres undefined),AC50,[8],590 nM (active)
Nc1nc(OCc2ccccc2)c2[nH]cnc2n1,period change,[9],-0.35 h (inactive)
same,inhibition,[14],-2% (inactive)
same,fluorescence ratio (interference),[15],0.9 (inactive)
same,outcome,[13],inactive
same,z-score,[7],-0.125 (inactive)
CO[C@H]1/C=C/O[C@@]2(C)Oc3c(C)c(O)c4c(O)c(c(/C=N\N5CCN(C6CCCC6)CC5)c(O)c4c3C2=O)NC(=O)/C(C)=C\C=C\[C@H](C)[C@H](O)[C@@H](C)[C@@H](O)[C@@H](C)[C@H](OC(C)=O)[C@@H]1C,AC50,[8],23500 nM (active)
same,inhibition,[1]; at 0.5 µM,-17.9% (inactive)
same,inhibition,[1]; [16],-42.5%
same,inhibition,[1]; [17],-28.1%
same,inhibition,[2]; at 0.5 µM,-12% (inactive)
same,inhibition,[2]; [18],-9.84%
same,inhibition,[2]; [19],-22%
same,inhibition,[3]; at 0.5 µM,0.22% (inactive)
same,inhibition,[3]; [20],-17.7%
same,inhibition,[3]; [21],-11.8%
same,inhibition,[4]; at 0.5 µM,-7.15% (inactive)
same,inhibition,[4]; [22],-29.8%
same,inhibition,[4]; [23],-34%
same,inhibition,[5]; [24],4.16%
same,inhibition,[5]; at 0.5 µM,-5.57% (inactive)
same,inhibition,[5]; [25],10.5%
same,inhibition,[6]; at 0.5 µM,-10.7% (inactive)
same,inhibition,[6]; [26],-21%
same,inhibition,[6]; [27],-11%
Cn1cc(-c2[nH]c3cc(NC(=O)[C@H](N)C4CCCCC4)cc4c3c2C=NNC4=O)cn1,AC50,[8],2090 nM (active)
